FBPA Giardia inh: qHTS Assay for Inhibitors of Fructose-1,6-bisphosphate Aldolase from Giardia Lamblia; A8B2U2; purified Giardia FBPA; Potency, µM (top dose mostly 59.6 µM), usual class: inhibitors; 0.71% of 290,000 active; AID 2451, 2010; further: nearly all actives have a fitted effect of over 55% in size
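Giardia FBPA (40 nM reagent) was preincubated 10 min at RT with compound (up to 57.5 uM final), then substrate plus GAPDH/TPI/NAD/arsenate coupling system with diaphorase/resazurin was added; resorufin fluorescence (525/598 nm) was read after 20 min.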
Cycloheximide cs: Cycloheximide Counterscreen for Small Molecule Inhibitors of Shiga Toxin | cell reporter, cycloheximide protein synthesis inhibition counterscreen | max response, % | 12% of 300,000 active | AID 2314, 2010; in the data active means max response mostly above about 13%, no sharp cut-off; inactive means mostly below about 14%; further: read at 38.3 µM for the half of the compounds with a filed dose
LmPK inhibitor: qHTS Assay for Inhibitors of Leishmania Mexicana Pyruvate Kinase (LmPK) | Q27686 | purified LmPK, Kinase-Glo ATP luminescence, 1 h | Potency, µM (highest dose often 57.5 µM), hits mostly inhibitors | 0.37% of 290,000 active
Target sequence (Q27686 whole entry, looked up): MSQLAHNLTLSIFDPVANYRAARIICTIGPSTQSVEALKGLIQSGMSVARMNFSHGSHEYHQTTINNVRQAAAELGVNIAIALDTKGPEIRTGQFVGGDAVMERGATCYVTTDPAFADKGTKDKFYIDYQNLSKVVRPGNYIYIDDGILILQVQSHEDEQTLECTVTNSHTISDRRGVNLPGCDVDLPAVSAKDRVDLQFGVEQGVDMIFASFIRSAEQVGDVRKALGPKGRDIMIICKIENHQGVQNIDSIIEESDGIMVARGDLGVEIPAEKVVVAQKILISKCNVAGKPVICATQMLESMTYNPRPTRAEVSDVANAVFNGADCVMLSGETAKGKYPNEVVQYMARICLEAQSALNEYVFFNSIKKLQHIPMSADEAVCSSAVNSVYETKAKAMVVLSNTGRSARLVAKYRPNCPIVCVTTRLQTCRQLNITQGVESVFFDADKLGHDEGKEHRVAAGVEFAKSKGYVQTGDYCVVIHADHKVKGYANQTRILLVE
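In 50 mM imidazole pH 7.2 with 7 mM MgCl2, LmPK (0.1 nM) turned over PEP (0.5 mM) and ADP (0.1 mM) for 1 h at room temperature. Luciferase read-out of ATP.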
Shiga toxin inh: A qHTS for Small Molecule Inhibitors of Shiga Toxin; Vero cells, Shiga toxin protein synthesis inhibition reporter; inhibition, % at 38.7 µM; 9.2% of 290,000 active; AID 2315, 2010; in the data active means inhibition mostly above about 28%, no sharp cut-off; inactive means mostly below about 43%
TbPYK inhibitor: qHTS of Trypanosoma Brucei Inhibitors; Potency, µM (titrated, usually from 76.8 µM), most hits filed as inhibitors; pyruvate kinase (Trypanosoma brucei), Q57TT1; TbPYK enzyme, Kinase-Glo Plus ATP luminescence, 45 min; 0.12% of 410,000 active; further: nearly all actives have a fitted effect of over 50% in size
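Readout: single end-point luminescence (Kinase-Glo Plus, 10 min). Reaction conditions were TbPYK/substrate plus 130 uM ADP, 45 min at RT, pH 7.2 TEA buffer. No-enzyme wells served as controls, and data were normalized before concentration-response fitting.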
RE007 growth inh: qHTS Assay for Inhibitors of the HIV-1 protein Vpr; S. pombe RE007 Vpr strain, BacTiter-Glo ATP luminescence, 24 h; Potency, µM (top dose mostly 92.2 µM), usual class: inhibitors; 0.21% of 360,000 active; active means well fitted falling curve with a large enough effect; inconclusive means small, poorly fitted or top-dose-only effect; inactive means no such curve, though single readings can be large or run the other way; further: nearly all actives have a fitted effect of over 50% in size
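Fission yeast strain RE007, carrying one chromosomally integrated HIV-1 vpr copy, was seeded at OD 0.01 in PMG+AL medium with 23 nL pinned compound. After 24 h at 30 °C and 99% humidity, viability was read by BacTiter-Glo luminescence.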
A number is an active result; - = inactive; ? = inconclusive; . = no result given; [ ] = dose if it differs, or a comment. This is one part of a sample in which hits are shown more often than they occur. Unless noted, the call rests on the fitted dose curve; in most records, active means well fitted curve in the direction sought with a large enough effect; inconclusive means small, poorly fitted or top-dose-only effect, or another doubt; inactive means no such curve, though single readings can be large; an effect the other way counts as inactive or inconclusive.

SMILES	FBPA Giardia inh	Cycloheximide cs	LmPK inhibitor	Shiga toxin inh	TbPYK inhibitor	RE007 growth inh
CC(=NCCc1ccccc1)C1=C(O)CSC1=O	-	28	-	-	-	-
CC1=NN(c2ccccc2)C(=O)/C1=C/c1cccc(C)c1	-	-	-	-	-	-
Cc1ccc2nc(NC(=O)c3ccc4ncsc4c3)sc2c1	-	33	-	60	-	-
COC(=O)CN1C(=O)CSc2ccc(S(=O)(=O)Nc3c(C)cc(C)cc3C)cc21	.	.	.	.	-	.
COc1ccccc1C1(O)CCN(CCCn2c3ccccc3c3ccccc32)CC1	-	-	.	-	.	.
COc1cc2ccccc2cc1C(=O)Nc1cc(C)ccn1	.	42.0	-	104.3	-	-
O=C(CSc1nccn1-c1ncc(C(F)(F)F)cc1Cl)c1ccc(Br)cc1	-	31	-	-	-	-
COc1ccc(OC(=O)c2cccc([N+](=O)[O-])c2)c(C(=O)/C=C/c2cccs2)c1	-	19	-	-	-	-
COc1ccc(-c2nnc(N(C)C(=O)c3ccno3)s2)cc1	-	26	-	60	-	-
O=C(/C=C/c1ccc(Cl)cc1)Nc1ccccc1N1CCOCC1	-	-	-	-	-	-
CC(=O)SC(C)CC(=O)Nc1ccccc1 (stereo not drawn)	-	-	-	-	-	-
O=c1[nH]nc(CNc2ccc(OC(F)(F)F)cc2)c2ccccc12	-	-	-	-	-	-
CC(C)COc1cccc(C(=O)NC2(C)CCS(=O)(=O)C2)c1 (stereo not drawn)	.	-	-	-	-	-
CO/N=C/c1ccc(Oc2ccc(C)cc2)nc1	-	27	-	45	-	-
COc1ccccc1-n1cnc2sc(-c3ccccc3)cc2c1=O	-	-	-	-	-	-
O=[N+]([O-])c1cccc(C=NNc2ccc3ccccc3n2)c1O	.	.	.	.	-	?
COC(=O)C(C(=O)OC)[C@@H]1c2ccccc2[C@H]2C(=C[C@@H](C)[C@H]3C(=O)N(c4ccccc4)C(=O)[C@H]32)N1C(=O)OC	-[12.9 µM]	.	-[11.5 µM]	.	.	.
Cc1cccc(N2CCN(C(=O)c3cn(C)c4ccc(S(=O)(=O)N(C)C)cc4c3=O)CC2C)c1 (stereo not drawn)	.	.	.	.	-	.
O=C(c1cc(-c2ccc(Cl)cc2Cl)on1)N1CCCCCC1	-	38	-	99	-	-
O=C(CSc1nc2ccccc2[nH]1)Nc1ccc(N2CCOCC2)cc1	.	16	-	30	-	-
c1ccc(CNc2ncnc3c2oc2ccccc23)nc1	-	23	-	59	-	-
CCCSC1=C(C#N)C(c2cc(OC)ccc2OC)CC(=O)N1 (stereo not drawn)	-	-	-	-	-	-
CCOc1ccc(OCC)c(NC(=O)c2ccc(-c3ccccc3)s2)c1	.	.	.	.	-	.
Cn1cnnc1SCC(=O)Nc1ccc2nc(SCc3ccccc3)sc2c1	-	90	-	101	-	-
Cn1ccs/c1=N\C(=O)Nc1cccc(Cl)c1	-	42	-	71	-	-
SMILES	FBPA Giardia inh	Cycloheximide cs	LmPK inhibitor	Shiga toxin inh	TbPYK inhibitor	RE007 growth inh
O=C(Nc1cc2ccc(O)cc2oc1=O)c1ccccc1	.	.	.	.	-	.
Cc1ccc(C(=O)Nc2ccc3c(c2)nc2n3CCSC2)cc1	-	30.7	-	-	-	-
CS(=O)(=O)Nc1cccc(C2=NN(S(=O)(=O)c3ccccc3)C(c3ccco3)C2)c1 (stereo not drawn)	-	16	-	-	-	-
O=C(CC(=O)Nc1ccccn1)Nc1ccccn1	-	18	-	-	-	-
O=C(OCc1ccccc1)c1ccccc1	-	.	.	.	-	-
CCc1ccccc1NC(=O)CSc1nc2c(oc3ccccc32)c(=O)n1C	.	.	.	.	-	.
O=C(NCCc1ccc(Cl)cc1)c1ccc(OCC2CCCO2)cc1 (stereo not drawn)	-	33	-	92	-	-
COc1ccc(CCNC(=O)c2cc3ccccc3oc2=O)cc1	-	29	-	34	-	-
Nc1nc(N2CCN(C(=O)c3ccco3)CC2)nc2ccc(Br)cc12	-	25	-	50	-	-
CS(=O)(=O)N1CCC[C@@]2(CCN(C(=O)Nc3cccc(C#N)c3)C2)C1	-	.	.	.	-	.
CC(C)Cn1c(S(=O)(=O)O)nc2ccccc21	-	-	-	-	-	-
N#Cc1c(/N=C/c2cccs2)sc2c1CCCCC2	-	35	?	86	-	-
COc1ccc(Nc2nnc(SCC(=O)c3cc(C)n(CC4CCCO4)c3C)s2)cc1 (stereo not drawn)	-	43.0	-	111.5	-	?
O=C1CN(C(=O)COc2ccccc2F)c2ccccc2N1	-	-	-	-	-	.
N/C(=N\OC(=O)COc1ccc2ccccc2c1Br)c1ccncc1	-	24	-	91	.	.
Fc1ccc(NCc2nnc3n2CCCCC3)cc1Cl	.	.	.	.	-	.
CCN(CC)c1cc2c(cc1F)c(=O)c(S(=O)(=O)c1cc(C)ccc1C)cn2Cc1ccccc1	.	.	.	.	-	.
Cc1ccc(-c2nc(Nc3cccc(C)c3)sc2CC(=O)O)cc1	?	27	-	55	-	-
CCCc1ccc(OCc2nc(-c3ccc(NC(=O)c4cccs4)cc3)no2)cc1	-	80	-	176	-	-
CCOc1ccccc1NC(=O)CSc1nc2c(c(=O)[nH]1)CCC2	.	.	.	.	-	.
CCOC(=O)C1CCN(C(=O)/C=C/c2ccccc2OC)CC1	-	-	-	-	-	-
CCc1cc(C(=O)Cc2nc3ccccc3[nH]2)c(O)cc1O	-	40	-	143	-	-
N#Cc1c(/N=C\c2ccc(O)c([N+](=O)[O-])c2)sc2c1CCCC2	-	44	-	-	-	-
COc1ccccc1CNC(=O)CCn1cnc2ccccc2c1=O	.	.	.	.	-	.
Cc1cc(N(CCO)Cc2ccccc2)n2nc(-c3ccc(C(C)(C)C)cc3)nc2n1	.	.	.	.	-	.
O=C(O)C/C(=C\c1ccc(N2CCOCC2)c([N+](=O)[O-])c1)c1nc2ccccc2s1	-	20.4	-	-	-	-
CC(C)(C)c1cc(NC(=O)Nc2ccccc2OC(F)(F)F)no1	-	-	-	-	-	-
N/C(=N\OC(=O)c1ccc([N+](=O)[O-])cc1Cl)c1ccccn1	-	14.0	17.8µM	-	?	-
O=C(Nc1ccc(F)c(Cl)c1)c1ccc2c(Cl)c3c(nc2c1)CCCC3	.	.	.	.	-	.
COc1ccccc1NC(=O)Cc1c(F)cccc1Cl	-	-	-	-	-	-
